Reference: PubChem BioAssay (Tox21)
Records with an inconclusive call do not appear. Active and inactive are the calls of the source. Unless noted, calls follow the shape of the full dose curve.

How the values were obtained:
[1] = qHTS assay to identify small molecule agonists of the vitamin D receptor (VDR) signaling pathway - cell viability counter screen (AID 743224; active = well fitted curve in the direction sought with a large enough effect in the repeat runs; an effect the other way counts as inactive or inconclusive; also: series mostly up to about 63 µM; % is scaled to controls: 0 for no effect and ±100 for the full control effect; nearly all actives have a fitted effect of over 50% in size)
Outline: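 In parallel with the bla FRET readout, cytotoxicity toward VDR-bla cells after 16 h compound exposure was assessed by CellTiter-Glo, with luminescence recorded after a 30 min room-temperature incubation.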

[2] = qHTS assay to identify small molecule antagonists of the vitamin D receptor (VDR) signaling pathway - cell viability counter screen (AID 743225; active = well fitted curve in the direction sought with a large enough effect in the repeat runs; an effect the other way counts as inactive or inconclusive; also: % is scaled to controls: 0 for no effect and ±100 for the full control effect; nearly all actives have a fitted effect of over 50% in size)
Outline: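 Cytotoxicity toward the VDR-bla HEK 293T line was scored by ATP-based CellTiter-Glo luminescence, read in the wells already used for the beta-lactamase readout after 16 h compound treatment under 3 nM 1-alpha,25-dihydroxyvitamin D3 stimulation.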

[3] = qHTS assay to identify small molecule agonists of the NFkB signaling pathway (AID 1159509; active = well fitted curve in the direction sought with a large enough effect in the signal ratio in the repeat runs, not every such curve was filed as active; the % refers to the signal ratio; also: series mostly up to about 61 µM; % is scaled to controls: 0 for no effect and ±100 for the full control effect)
Outline: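 Pathway activation was measured in ME-180 cells stably expressing beta-lactamase under NF-kB response element control. Substrate cleavage was read as the 460/530 nm emission shift after 5 hr compound incubation.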

[4] = qHTS assay to identify small molecule agonists of the NFkB signaling pathway - cell viability counter screen (AID 1159515); also: series mostly up to about 61 µM; % is scaled to controls: 0 for no effect and ±100 for the full control effect; nearly all actives have a fitted effect of over 55% in size
Outline: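 Plate 2,000 NFkB-bla ME-180 cells/well; incubate overnight. Add compounds, 5 hr at 37 C. Add FRET substrate, 1.5 hr RT. Add CellTiter-Glo, 30 min RT; read luminescence.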

[5] = qHTS assay to identify small molecule agonists of the endoplasmic reticulum stress response signaling pathway (AID 1159516; active = well fitted activation curve with a large enough effect in the signal ratio in the repeat runs, not every such curve was filed as active; the % refers to the signal ratio; also: % is scaled to controls: 0 for no effect and ±100 for the full control effect)
Outline: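 Beta-lactamase expression from the ER stress response element in HeLa reporter cells is quantified with the LiveBLAzer B/G FRET substrate, read at 405 nm excitation after 2 hr at room temperature, following 5 hr compound treatment at 37 C.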

[6] = qHTS assay to identify small molecule agonists of the endoplasmic reticulum stress response signaling pathway - cell viability counter screen (AID 1159517); also: series mostly up to about 61 µM; % is scaled to controls: 0 for no effect and ±100 for the full control effect; nearly all actives have a fitted effect of over 50% in size
Outline: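 ESRE-bla HeLa cells (1,500/well) were plated overnight at 37 C and exposed to compounds for 5 hr. After the 2 hr beta-lactamase substrate read, CellTiter-Glo went into the same wells, and luminescence was read after 30 min at room temperature.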

[7] = qHTS assay to identify small molecule antagonists of the retinoid-related orphan receptor gamma (ROR-gamma) signaling pathway - cell viability counter screen (AID 1159520; active = well fitted curve in the direction sought with a large enough effect in the repeat runs; an effect the other way counts as inactive or inconclusive; also: % is scaled to controls: 0 for no effect and ±100 for the full control effect; nearly all actives have a fitted effect of over 50% in size)
Outline: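 Cytotoxicity was read from cellular ATP (CellTiter-Glo luminescence) after 16 hr at 37 C with 1 uM doxycycline induction. The inducer was added 2 hr after compound transfer to Tet-on ROR gamma CHO cells.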

[8] = qHTS assay to identify small molecule agonists of the AP-1 signaling pathway - cell viability counter screen (AID 1159525); also: nearly all actives have a fitted effect of over 55% in size
Outline: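 Intracellular ATP by Cell Titer Glo luminescence (30 min, RT) in the same ME-180 AP-1-bla wells after the 5 h compound exposure at 37 °C. Normalised to tetra n-octyl ammonium bromide and DMSO controls.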

[9] = qHTS assay to identify small molecule agonists of the AP-1 signaling pathway (AID 1159526); also: % is scaled to controls: 0 for no effect and ±100 for the full control effect
[10] = molecular target: Nuclear receptor ROR-gamma (Homo sapiens) (UniProt P51449); assay: qHTS assay to identify small molecule antagonists of the retinoid-related orphan receptor gamma (ROR-gamma) signaling pathway (AID 1159521; active = well fitted curve in the direction sought with a large enough effect in the repeat runs; an effect the other way counts as inactive or inconclusive)
Outline: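 Readout: ONE-Glo luciferase luminescence, 30 min at room temperature. System: Tet-on RORγ CHO, RORE-LUC. Sequence: compound 2 h, doxycycline 1 uM final, 16 h at 37 C.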

CN(CC1(C)CCCO1)S(=O)(=O)c1ccc(Cl)c(S(N)(=O)=O)c1 (stereo not given)
inactive: Potency [1] | Potency [2] | outcome [3] | outcome [4] | outcome [5] | outcome [6] | Potency [7] | outcome [8] | Potency [9]

CC(=O)Nc1ccc(C)c(Cl)c1
inactive: Potency [1] | Potency [2] | outcome [3] | outcome [4] | outcome [5] | outcome [6] | Potency [7] | outcome [8] | Potency [9]

CC1(C)S[C@@H]2[C@H](NC(=O)C(C(=O)O)c3ccccc3)C(=O)N2[C@H]1C(=O)O (stereo not given in full)
inactive: Potency [1] | Potency [2] | outcome [3] | outcome [4] | outcome [5] | outcome [6] | Potency [7] | outcome [8] | Potency [9]

NCCC(O)(P(=O)(O)O)P(=O)(O)O
inactive: Potency [2] | outcome [3] | outcome [4] | outcome [5] | outcome [6] | Potency [7] | outcome [8] | Potency [9]

CC1=CC(=O)CC(C)(C)C1=O
inactive: Potency [1] | Potency [2] | outcome [3] | outcome [4] | outcome [5] | outcome [6] | Potency [7] | outcome [8] | Potency [9]

CC1(C)C(=O)N(Cl)C(=O)N1Br
inactive: Potency [1] | Potency [2] | outcome [3] | outcome [4] | outcome [5] | outcome [6] | Potency [7] | outcome [8] | Potency [9]

CN(C)Cc1ccccc1
inactive: Potency [1] | Potency [2] | outcome [3] | outcome [4] | outcome [5] | outcome [6] | Potency [7] | outcome [8] | Potency [9]

Cc1cc(NS(=O)(=O)c2ccc(N)cc2)nc(C)n1
inactive: Potency [1] | Potency [2] | outcome [3] | outcome [4] | outcome [5] | outcome [6] | Potency [7] | outcome [8] | Potency [9]

CN1CCN(c2c(F)cc3c(=O)c(C(=O)O)cn(CCF)c3c2F)CC1
inactive: Potency [1] | Potency [2] | outcome [3] | outcome [4] | outcome [5] | outcome [6] | Potency [7] | outcome [8] | Potency [9]

CC1CN(c2ccccc2)NC1=O (stereo not given)
inactive: outcome [3] | outcome [5] | outcome [6] | Potency [7] | Potency [10] | outcome [8]

CC(C)CCCCCCc1ccc(OCCOCCO)cc1
inactive: Potency [1] | Potency [2] | outcome [3] | outcome [4] | outcome [5] | outcome [6] | outcome [8] | Potency [9]

CCCc1c2oc(C(=O)O)cc(=O)c2cc2c(=O)cc(C(=O)O)n(CC)c12
inactive: Potency [1] | Potency [2] | outcome [3] | outcome [4] | outcome [5] | outcome [6] | Potency [10] | outcome [8]

N#CSCC(=O)O
inactive: Potency [1] | Potency [2] | outcome [3] | outcome [4] | outcome [5] | outcome [6] | outcome [8] | Potency [9]

C/C(=N\O)[C@@H](C)NCC(C)(C)CN[C@H](C)/C(C)=N/O
inactive: Potency [1] | Potency [2] | outcome [3] | outcome [4] | outcome [5] | outcome [6] | Potency [10] | Potency [9]

CC(C)(C)c1ccc(OC(=O)c2ccccc2O)cc1
inactive: outcome [3] | outcome [4] | outcome [5] | outcome [6] | Potency [10] | outcome [8]

Nc1ccc(Oc2ccc(N)c(N)c2)cc1
inactive: Potency [1] | outcome [3] | outcome [4] | outcome [5] | outcome [6] | Potency [10] | outcome [8]

CS(=O)(=O)c1ccc([C@@H](O)[C@@H](CF)NC(=O)C(Cl)Cl)cc1
inactive: Potency [1] | Potency [2] | outcome [3] | outcome [4] | outcome [5] | outcome [6] | outcome [8] | Potency [9]

CN1CCN(c2c(F)cc3c(=O)c(C(=O)O)cn4c3c2SCC4)CC1
inactive: Potency [1] | Potency [2] | outcome [3] | outcome [4] | outcome [5] | outcome [6] | outcome [8] | Potency [9]

CN1CCC[C@@H]1Cc1c[nH]c2ccc(CCS(=O)(=O)c3ccccc3)cc12
inactive: Potency [1] | Potency [2] | outcome [3] | outcome [4] | outcome [5] | outcome [6] | Potency [10] | outcome [8]

CCCCNc1cc(C(=O)O)cc(S(N)(=O)=O)c1Oc1ccccc1
inactive: Potency [1] | Potency [2] | outcome [3] | outcome [4] | outcome [5] | outcome [6] | outcome [8] | Potency [9]

CCOc1ccc2nc(N)sc2c1
inactive: Potency [1] | Potency [2] | outcome [3] | outcome [4] | outcome [5] | outcome [6] | Potency [9]

CCOC(=O)CS
inactive: Potency [1] | outcome [3] | outcome [4] | outcome [5] | outcome [6] | Potency [10] | outcome [8]

CC1(O)CSC(C)(O)CS1 (stereo not given)
inactive: Potency [2] | outcome [3] | outcome [4] | outcome [5] | outcome [6] | Potency [10] | outcome [8]

O=C(O)c1ccccc1Nc1cc(Cl)ccc1C(=O)O
inactive: outcome [3] | outcome [4] | outcome [5] | outcome [6] | activity change, negative = inhibition [10] -10.7% [at 19 µM]

C=CC1CO1 (stereo not given)
inactive: Potency [1] | Potency [2] | outcome [3] | outcome [4] | outcome [5] | outcome [6] | Potency [10] | Potency [9]

C1CSCCS1
inactive: Potency [1] | outcome [3] | outcome [4] | outcome [5] | outcome [6] | outcome [8] | Potency [9]

CN1CCN(C2=Nc3ccccc3Oc3ccc(Cl)cc32)CC1
inactive: Potency [1] | Potency [2] | outcome [3] | outcome [4] | outcome [5] | outcome [6] | Potency [10] | outcome [8]

CCOc1ccc(NS(=O)(=O)c2ccc(N)cc2)nn1
inactive: Potency [1] | Potency [2] | outcome [3] | outcome [4] | outcome [5] | outcome [6] | outcome [8] | Potency [9]
